Experimental findings from PubChem BioAssay (NCATS) are described below.

The target in assay [1] is Rap guanine nucleotide exchange factor 3 (Homo sapiens) (UniProt O95398). Description: Confirmatory qHTS for antagonist of cAMP-regulated guanine nucleotide exchange factor 3 (EPAC1) (AID 1645880). Note: nearly all actives have a fitted effect of over 55% in size. Note: potency is the fitted concentration of half-maximal effect. An outline of the steps: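 Nucleotide exchange uses 100 nM EPAC1, 250 nM RAP1B-BODIPY-GDP and 50 uM GDP, with compounds in a concentration-titration series. After 5 min at room temperature, fluorescence (480 nm ex/540 nm em) is read every 5 min for 30 min. Data are normalized to control ATA and DMSO.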
A general note: qHTS replaces the single test concentration by a dilution series.

For assay [2] the target is unchanged. Description: Confirmatory qHTS for agonist of cAMP-regulated guanine nucleotide exchange factor 3 (EPAC1) (AID 1645881).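 For activation: EPAC1 catalysed release of BODIPY-GDP from Rap1B seen as fluorescence loss; 100% = effect of cAMP agonist control.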 Note: nearly all actives have a fitted effect of over 75% in size. Note: potency is the fitted concentration of half-maximal effect.
In assay [3] the target is Rap guanine nucleotide exchange factor 4 (Homo sapiens) (UniProt Q8WZA2). Description: Confirmatory qHTS for agonist of cAMP-regulated guanine nucleotide exchange factor 4 (EPAC2) (AID 1645884). For activation: % is set by controls: 0 for no effect and ±100 for the full control effect.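 Note: nucleotide exchange releases bodipy-GDP from Rap1 and this lowers its fluorescence; nearly all actives have a fitted effect of over 65% in size.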 Note: potency is the fitted concentration of half-maximal effect.
Assay [4] shares this target. As to the kind of experiment: Confirmatory qHTS for antagonist of cAMP-regulated guanine nucleotide exchange factor 4 (EPAC2) (AID 1645885). For activity change, negative = inhibition: % is set by controls: 0 for no effect and ±100 for the full control effect. Note: nearly all actives have a fitted effect of over 25% in size. Note: potency is the fitted concentration of half-maximal effect.
The target of assay [5] is Rap guanine nucleotide exchange factor 3 (Homo sapiens) (UniProt O95398). Description: Counterscreen qHTS for antagonist of cAMP-regulated guanine nucleotide exchange factor 3 (EPAC1) (AID 1645888).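 Note: fluorescence loss as bound BODIPY-GDP is released from Rap1B; % of control where 0% means no effect.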 An outline of the steps:
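Rap1B-BODIPY-GDP 250 nM + GDP 50 uM; cpds 7-pt, final 9.74 nM–152 uM (activator mode) or from 7.32 nM upwards (inhibitor mode); RT; FI 480/540 nm at 5 and 30 min, then ± cAMP, reread.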
(A counterscreen serves to expose hits that act by an unwanted route or on another target.)

The structures appear in SMILES notation. Results filed as inconclusive are left out. Unmarked numbers belong to inactive results. The source made the active and inactive calls. Calls come from the whole dose curve; as a rule, active = well fitted curve in the direction sought with a large enough effect; inconclusive = small, poorly fitted or top-dose-only effect, or another doubt; inactive = no such curve, though single readings can be large; an effect the other way counts as inactive or inconclusive.

Sequence of Rap guanine nucleotide exchange factor 4 (Homo sapiens) (Q8WZA2 whole entry, looked up): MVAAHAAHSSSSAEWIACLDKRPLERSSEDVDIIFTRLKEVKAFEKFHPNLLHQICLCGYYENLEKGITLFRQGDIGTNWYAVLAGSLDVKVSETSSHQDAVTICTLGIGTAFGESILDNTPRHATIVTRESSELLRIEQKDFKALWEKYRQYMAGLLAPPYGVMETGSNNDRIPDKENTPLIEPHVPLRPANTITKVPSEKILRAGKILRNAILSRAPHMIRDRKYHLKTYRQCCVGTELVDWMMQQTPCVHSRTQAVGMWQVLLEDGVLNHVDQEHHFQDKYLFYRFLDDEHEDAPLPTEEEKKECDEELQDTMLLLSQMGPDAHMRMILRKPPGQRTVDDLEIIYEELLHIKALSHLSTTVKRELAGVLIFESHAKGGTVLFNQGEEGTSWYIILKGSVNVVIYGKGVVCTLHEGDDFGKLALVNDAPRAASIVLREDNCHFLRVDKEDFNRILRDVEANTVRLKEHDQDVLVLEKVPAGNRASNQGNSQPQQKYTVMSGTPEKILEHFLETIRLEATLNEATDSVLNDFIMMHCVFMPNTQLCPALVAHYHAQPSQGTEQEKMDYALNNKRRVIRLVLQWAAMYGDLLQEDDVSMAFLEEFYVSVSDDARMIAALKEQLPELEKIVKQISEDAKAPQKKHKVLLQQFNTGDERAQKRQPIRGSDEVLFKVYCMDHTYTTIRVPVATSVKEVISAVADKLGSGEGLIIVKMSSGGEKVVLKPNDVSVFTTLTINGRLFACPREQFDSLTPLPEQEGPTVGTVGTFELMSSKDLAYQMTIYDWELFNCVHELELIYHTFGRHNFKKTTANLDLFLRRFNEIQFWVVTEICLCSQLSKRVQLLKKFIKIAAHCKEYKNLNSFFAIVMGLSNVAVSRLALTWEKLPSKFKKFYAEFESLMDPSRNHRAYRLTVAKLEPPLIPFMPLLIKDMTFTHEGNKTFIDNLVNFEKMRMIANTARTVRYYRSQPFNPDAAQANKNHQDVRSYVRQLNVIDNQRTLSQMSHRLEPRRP
Sequence of Rap guanine nucleotide exchange factor 3 (Homo sapiens) (O95398 whole entry, looked up): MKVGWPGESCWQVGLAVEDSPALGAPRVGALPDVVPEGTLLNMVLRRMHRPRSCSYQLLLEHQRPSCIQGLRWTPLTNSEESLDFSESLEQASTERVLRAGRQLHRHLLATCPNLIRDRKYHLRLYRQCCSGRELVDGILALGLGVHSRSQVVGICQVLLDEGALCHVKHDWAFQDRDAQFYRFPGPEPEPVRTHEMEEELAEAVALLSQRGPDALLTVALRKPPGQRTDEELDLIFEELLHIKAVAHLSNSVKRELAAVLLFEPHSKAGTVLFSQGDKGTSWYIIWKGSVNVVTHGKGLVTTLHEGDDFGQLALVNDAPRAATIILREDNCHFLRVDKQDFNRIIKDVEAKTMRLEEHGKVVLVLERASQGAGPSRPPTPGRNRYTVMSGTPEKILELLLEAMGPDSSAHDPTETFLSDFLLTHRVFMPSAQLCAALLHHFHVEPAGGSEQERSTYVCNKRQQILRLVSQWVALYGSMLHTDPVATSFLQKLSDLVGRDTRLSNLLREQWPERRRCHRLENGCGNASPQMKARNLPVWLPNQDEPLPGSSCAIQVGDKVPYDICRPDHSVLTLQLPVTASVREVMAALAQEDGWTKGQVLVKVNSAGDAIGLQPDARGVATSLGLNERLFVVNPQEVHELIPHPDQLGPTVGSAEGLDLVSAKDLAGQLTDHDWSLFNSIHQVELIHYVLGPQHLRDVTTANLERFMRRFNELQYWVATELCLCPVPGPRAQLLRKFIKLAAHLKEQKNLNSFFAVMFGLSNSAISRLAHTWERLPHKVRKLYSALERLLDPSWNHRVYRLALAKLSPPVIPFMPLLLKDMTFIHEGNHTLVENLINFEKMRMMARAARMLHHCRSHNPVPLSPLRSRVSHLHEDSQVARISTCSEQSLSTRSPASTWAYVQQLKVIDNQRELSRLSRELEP

Regarding `CC(C)OC1(c2ccccc2)OC(=O)c2ccccc21` (stereo not given), the Potency result in assay [1], in assay [2], in assay [3], in assay [4] and in assay [5] was “inactive” throughout.
Turning to `CCOC(=O)COc1ccc(Br)cc1/C=C\c1[nH]c(=O)[nH]c(=O)c1[N+](=O)[O-]`, the Potency in assay [1] is 20 µM (active). The Potency result in assay [2] and in assay [4] was “inactive” in each case. In addition, the activation in assay [3] was 4.81% [at 17.1 µM, percent relative to cAMP agonist control]. Further, in assay [5], the activity change, negative = inhibition was -24.7% [at 30.8 µM].
`Cc1cc(Cl)ccc1-n1c(CCC(=O)O)ccc1-c1cccs1`: the Potency entry in assay [1], in assay [2], in assay [3], in assay [4] and in assay [5] was “inactive” each time.
For the compound `COCC(=O)Oc1c(Sc2ccc(C)cc2)c(C)nn1C(C)(C)C`, the Potency entry in assay [1], in assay [2], in assay [3], in assay [4] and in assay [5] was “inactive” in each case.
For the compound `COc1ccc(-n2c(SCC(=O)Nc3nccs3)nc3c(c2=O)SC(C)C3)cc1` (stereo not given), the Potency entry in assay [1], in assay [2], in assay [3], in assay [4] and in assay [5] was “inactive” throughout.
Consider `CNc1c(-n2cc(C(=O)OC)c(C(=O)OC)c2C(=O)OC)c(=O)n(C)c(=O)n1C`, for which the Potency entry in assay [1], in assay [2], in assay [3], in assay [4] and in assay [5] was “inactive” each time.
Regarding `Cc1nc(Cl)sc1C(=O)NC(C)c1ccc(Cl)cc1` (stereo not given), the Potency result in assay [1], in assay [2], in assay [3], in assay [4] and in assay [5] was “inactive” throughout.
`COc1ccc(C(=O)N(Cc2ccccc2)c2cccc(C)c2)c(OC)c1OC`: the Potency result in assay [1], in assay [2], in assay [3], in assay [4] and in assay [5] was “inactive” each time.
For `Cc1cccc(NC(=O)Cn2c(O)c(N=NC(=O)c3ccncc3)c3ccccc32)c1`, the Potency result in assay [1], in assay [2], in assay [3], in assay [4] and in assay [5] was “inactive” each time.
Consider `Nc1ncnc2c1ncn2[C@@H]1O[C@H](C(=O)N[C@H]2c3ccccc3C[C@H]2OC=O)[C@@H](O)[C@H]1O`, for which the Potency result in assay [1], in assay [2], in assay [3], in assay [4] and in assay [5] was “inactive” each time.
`CCc1ccc(/C=C2/SC(=S)N(CCCC(=O)Nc3ccccc3C(=O)O)C2=O)cc1`: in assay [1], the Potency is 75.7 µM (active). The Potency entry in assay [2], in assay [3], in assay [4] and in assay [5] was “inactive” in each case.
For `COC(=O)C1=CN(Cc2ccc(OC)c(OC)c2)C=C(C(=O)OC)C1c1cccc(F)c1`, the Potency result in assay [1], in assay [2], in assay [3], in assay [4] and in assay [5] was “inactive” throughout.
For the compound `O=C1Nc2ccccc2Nc2ncccc21`, the Potency entry in assay [1], in assay [2] and in assay [4] was “inactive” each time. Further, the activation in assay [3] is -4.86% [at 17.1 µM, percent relative to cAMP agonist control]. For the same compound, in assay [5], the activity change, negative = inhibition is 0.957% [at 30.8 µM].
For the compound `COc1cc(/C=C2\SC(=S)N(NS(=O)(=O)c3ccc(C)cc3)C2=O)ccc1O`, in assay [1], the Potency is 22.4 µM (active). Moreover, the Potency entry in assay [2] and in assay [4] was “inactive” in each case. For the same compound, the activation in assay [3] is 2.55% [at 17.1 µM, percent relative to cAMP agonist control]. Moreover, in assay [5], the activity change, negative = inhibition is -2.35% [at 30.8 µM].
Turning to `Cc1ccc(C)c(S(=O)(=O)/N=C2\C=C(NS(=O)(=O)c3ccccc3)C(=O)c3ccccc32)c1`, the Potency in assay [1] was 22.4 µM (active). For the same compound, the Potency entry in assay [2] and in assay [4] was “inactive” throughout. Also, the activation in assay [3] was 3.6% [at 17.1 µM, percent relative to cAMP agonist control]. In addition, the activity change, negative = inhibition in assay [5] is -11.3% [at 30.8 µM].
As for `CCc1nc(C)cn1S(=O)(=O)c1cc(C)c(OC)cc1C`, the Potency result in assay [1], in assay [2], in assay [3], in assay [4] and in assay [5] was “inactive” throughout.
Regarding `COc1ccc(C(=O)c2ccc(OC)c(OC)c2OC)cc1`, the Potency result in assay [1], in assay [2], in assay [3] and in assay [5] was “inactive” in each case. The Potency in assay [4] is 7.57 µM (active).
On to `Cc1ccc(Cl)c2sc(N3CCN(C(=O)c4ccco4)CC3)nc12`, for which the Potency entry in assay [1], in assay [2] and in assay [4] was “inactive” throughout. For the same compound, the activation in assay [3] is 3.67% [at 17.1 µM, percent relative to cAMP agonist control]. Also, in assay [5], the activity change, negative = inhibition is -12.9% [at 30.8 µM].
As for `Cc1ccc(S(=O)(=O)N2CCN(C(=O)CC(C)n3nc(C)c(Cl)c3C)CC2)cc1` (stereo not given), the Potency entry in assay [1], in assay [2] and in assay [4] was “inactive” throughout. Also, the activation in assay [3] is 1.58% [at 17.1 µM, percent relative to cAMP agonist control]. In assay [5], the activity change, negative = inhibition is 13.5% [at 30.8 µM].
On to `Cn1cc(C(c2ccccc2)c2ccc(Cl)s2)c2ccccc21` (stereo not given), for which the Potency entry in assay [1], in assay [2], in assay [3], in assay [4] and in assay [5] was “inactive” in each case.
Consider `N#C/C(=C/c1ccc(O)c(O)c1)c1nc2ccccc2[nH]1`, for which the Potency in assay [1] is 6.01 µM (active). The Potency entry in assay [2], in assay [3], in assay [4] and in assay [5] was “inactive” throughout.
`Cc1cccc(-n2nc(C)c(C(=O)Nc3cc(C)ccc3C)c2-n2cccc2)c1`: the Potency result in assay [1], in assay [2], in assay [3], in assay [4] and in assay [5] was “inactive” in each case.
Consider `O=C1OC(c2ccccc2)/C(=C(/O)c2ccccc2)C1=O` (stereo not given), for which the Potency entry in assay [1], in assay [2] and in assay [4] was “inactive” each time. Further, the activation in assay [3] is 9.85% [at 17.1 µM, percent relative to cAMP agonist control]. In assay [5], the activity change, negative = inhibition was -5.63% [at 30.8 µM].
For `O=C1NC(=Nc2ccccc2Cl)S/C1=C\c1cc([N+](=O)[O-])ccc1O`, the Potency in assay [1] was 53.6 µM (active); in assay [4] it was 26.9 µM (active). Also, the Potency result in assay [2], in assay [3] and in assay [5] was “inactive” throughout.
With `CN(C)C(=O)c1cccc(-c2cnc3c(NC=O)cc(-c4ccc(F)cc4)cn23)c1`, the Potency result in assay [1], in assay [2], in assay [3], in assay [4] and in assay [5] was “inactive” in each case.
Turning to `O=S(=O)(NCc1ccco1)c1ccc(Cl)cc1Cl`, the Potency result in assay [1], in assay [2] and in assay [4] was “inactive” each time. Moreover, in assay [3], the activation was 3.78% [at 17.1 µM, percent relative to cAMP agonist control]. Besides, the activity change, negative = inhibition in assay [5] is -9.1% [at 30.8 µM].
In the case of `CC1(Cc2ccc(Cl)cc2)C(=O)Nc2ccc(-c3cccnc3)cc21` (stereo not given), the Potency result in assay [1], in assay [2], in assay [3], in assay [4] and in assay [5] was “inactive” throughout.
With `COC(=O)c1cc2oc(C)cc2n1Cc1ccccc1Cl`, the Potency entry in assay [1], in assay [2], in assay [3], in assay [4] and in assay [5] was “inactive” in each case.
`COc1ccccc1/C=C/C=C1\Oc2c(ccc(O)c2CN2CCN(CCO)CC2)C1=O`: the Potency result in assay [1] and in assay [5] was “inactive” each time. Moreover, the Potency in assay [2] is 100 µM (active); in assay [3] it was 100 µM (active); in assay [4] it was 84.9 µM (active).
With `COc1cc2c(cc1OC)-c1cc(NCc3ccccn3)nc(=O)n1CC2`, the Potency in assay [1] was 37.9 µM (active). The Potency entry in assay [2], in assay [3], in assay [4] and in assay [5] was “inactive” throughout.
Regarding `COc1cccc(C(=O)C2=NN(C(C)=O)CC2c2ccco2)c1` (stereo not given), the Potency entry in assay [1], in assay [2], in assay [3], in assay [4] and in assay [5] was “inactive” each time.
On to `COCCn1cnnc1SCC(=O)Nc1sc2c(c1C#N)CCC2`, for which the Potency result in assay [1], in assay [2] and in assay [4] was “inactive” in each case. For the same compound, in assay [3], the activation is 9.93% [at 17.1 µM, percent relative to cAMP agonist control]. Also, the activity change, negative = inhibition in assay [5] is 9.73% [at 30.8 µM].
With `CC(=O)Nc1cccc(NC(=O)CSc2nc(=O)n(CCN3CCOCC3)c3c2CCCC3)c1`, the Potency result in assay [1], in assay [2], in assay [3], in assay [4] and in assay [5] was “inactive” in each case.
For the compound `COc1ccc(C)cc1NC(=O)CSc1nc(=O)n(Cc2ccco2)c2c1CCC2`, the Potency in assay [1] was 84.9 µM (active). For the same compound, the Potency entry in assay [2], in assay [3], in assay [4] and in assay [5] was “inactive” each time.
`COc1ccc(C2C=C(c3ccccc3)Nc3nnnn32)cc1` (stereo not given): the Potency entry in assay [1], in assay [2], in assay [3], in assay [4] and in assay [5] was “inactive” each time.
As to `CC1=NN(c2ccccc2)C(=O)C1/C=C1\NC(=S)NC1=O` (stereo not given), the Potency in assay [1] is 67.5 µM (active). The Potency entry in assay [2], in assay [3], in assay [4] and in assay [5] was “inactive” each time.
With `CN(C)C(=O)CCc1ccc2c3c([nH]c2c1)[C@]1(C)[C@@H](C(=O)N2CCCCC2)C[C@H](CC(=O)NCCc2ccccn2)C(=O)N1CC3`, the Potency entry in assay [1], in assay [2] and in assay [4] was “inactive” in each case. Also, in assay [3], the activation is -3.15% [at 17.1 µM, percent relative to cAMP agonist control]. In assay [5], the activity change, negative = inhibition was -16% [at 30.8 µM].
In the case of `COc1cc(C)cc(C(=O)C=Cc2ccccc2)c1O`, the Potency result in assay [1], in assay [2] and in assay [4] was “inactive” in each case. Besides, the activation in assay [3] is 3.76% [at 17.1 µM, percent relative to cAMP agonist control]. Also, the activity change, negative = inhibition in assay [5] is 12.7% [at 30.8 µM].
